SMILES strings stand for the structures. Values without a mark were called inactive. Activity calls are given as the source filed them. Calls follow the shape of the dose curve; as a rule, active = well fitted curve in the direction sought with a large enough effect in the repeat runs; inconclusive = weak or mixed curves; inactive = flat fitted curve, though single readings scatter.
% is scaled to controls: 0 for no effect and ±100 for the full control effect.

The nature of one assay: qHTS assay to test for compound auto fluorescence at 535 nm (green) in HEK293 cells (AID 720680). Particulars: green autofluorescence 485/535 nm; series mostly up to 91.3 µM; fluorescence, % of fluorescein: at the top concentration. (In general: Quantitative high-throughput screening tests each substance at several concentrations.)
Consider `O=c1c2ccccc2c(=O)c2c1cc(Cl)c1[nH]c3c([nH]c12)c(Cl)cc1c(=O)c2ccccc2c(=O)c13`, for which the “fluorescence, % of fluorescein” value is -0.0197%.

Consider `CCN(CC)CCN1C(=O)CN=C(c2ccccc2F)c2cc(Cl)ccc21`, for which the “fluorescence, % of fluorescein” value was -0.0187% [at 46 µM].

Turning to `CNC(=O)O/N=C(\C)C(C)S(C)(=O)=O` (configuration not stated), the “fluorescence, % of fluorescein” value is -0.0122% [at 920 µM].

In the case of `CCCCCCC[CH2][Sn]([Cl])([Cl])[CH2]CCCCCCC`, the “fluorescence, % of fluorescein” value is -0.0268%.

Turning to `O=C(NC(=O)c1c(F)cccc1F)Nc1ccc(Oc2ccc(C(F)(F)F)cc2Cl)cc1F`, the “fluorescence, % of fluorescein” value is 0.122%.

For the molecule `CN(C)C(=S)SSC(=S)N(C)C`, the molecule was called inactive.

`Nc1nc(N)nc(Cl)n1`: the “fluorescence, % of fluorescein” value is 0.0199%.

`Oc1cc(Cl)c(Cl)c(Cl)c1Cl`: the “fluorescence, % of fluorescein” value was 0.0882%.

As for `O=[N+]([O-])c1ccc(Cl)c(Cl)c1Cl`, the “fluorescence, % of fluorescein” value is -0.0231%.

Take `Cc1cccc(Cc2cnc[nH]2)c1C`: the “fluorescence, % of fluorescein” value is 0.0425% [at 46 µM].

Take `O=NN(CCO)CCO`: the “fluorescence, % of fluorescein” value was -0.0932%.

With `C=CC(=O)[O][Sn]([CH2]CCC)([CH2]CCC)[CH2]CCC`, the “fluorescence, % of fluorescein” value was 0.0404%.

In the case of `CSSC`, the “fluorescence, % of fluorescein” value is -0.0737% [at 95.7 µM].

As to `CCC[CH2][Sn]([CH2]CCC)([CH2]CCC)[CH2]CCC`, the “fluorescence, % of fluorescein” value is 0.0386%.

For the molecule `CCCCON=O`, the “fluorescence, % of fluorescein” value was 0.0021% [at 95.7 µM].

Consider `CNC(=O)Oc1cc(C)cc(C(C)C)c1`, for which the “fluorescence, % of fluorescein” value is 0.0421%.

With `CCc1cccc(C)c1N(C(=O)CCl)[C@@H](C)COC`, the “fluorescence, % of fluorescein” value is -0.126%.

On to `NC(=O)C(Cl)Cl`, for which the “fluorescence, % of fluorescein” value is -0.0477%.

Consider `CN1C(=O)[C@@H](NC(=O)c2cc3ccccc3[nH]2)N=C(c2ccccc2)c2ccccc21`, for which the “fluorescence, % of fluorescein” value is 0.011% [at 46 µM].

As to `O=C(N[C@@H]1N=C(c2ccccc2F)c2cccc3c2N(CC3)C1=O)c1cc2ccccc2[nH]1`, the “fluorescence, % of fluorescein” value is -0.135% [at 46 µM].

Turning to `CCCCc1ccccc1`, the “fluorescence, % of fluorescein” value is -0.177%.

With `Clc1ccc(C(Cl)(Cl)Cl)cc1Cl`, the “fluorescence, % of fluorescein” value was -0.0771%.

Consider `CCn1cc[n+](C)c1` (tested in a mixture with another compound), for which the “fluorescence, % of fluorescein” value was -0.0371%.

As for `CCCCC(CC)COC(=O)c1ccccc1C(=O)OCC(CC)CCCC` (configuration not stated), the “fluorescence, % of fluorescein” value was -0.118%.

For the molecule `CNC(=O)CSP(=O)(OC)OC`, the “fluorescence, % of fluorescein” value is -0.033%.

Turning to `[Cl][Hg][c]1ccccc1`, the “fluorescence, % of fluorescein” value was 0.0232%.

On to `ClCBr`, for which the “fluorescence, % of fluorescein” value was 0.0826% [at 95.7 µM].

On to `Cc1ccc2cc3c(ccc4ccccc43)c3c2c1CC3`, for which the “fluorescence, % of fluorescein” value was 0.0912% [at 46 µM].

In the case of `CSC(C)(C)/C=N/O`, the “fluorescence, % of fluorescein” value was 0.0203%.

On to `CCNS(=O)(=O)C(F)(F)C(F)(F)C(F)(F)C(F)(F)C(F)(F)C(F)(F)C(F)(F)C(F)(F)F`, for which the “fluorescence, % of fluorescein” value is -0.0033%.

As for `CCOP(=S)(NC(C)C)Oc1ccccc1C(=O)OC(C)C` (configuration not stated), the “fluorescence, % of fluorescein” value is 0.213%.

In the case of `CC(Cl)CCl` (configuration not stated), the “fluorescence, % of fluorescein” value was 0.052%.

In the case of `CCOP(=O)(OCC)Oc1nc(Cl)c(Cl)cc1Cl`, the “fluorescence, % of fluorescein” value is 0.0205%.

On to `CNC(C)(C)Cc1ccccc1`, for which the fluorescence, % of fluorescein is 0.0122% [at 18.6 µM].

For `C[N+]1(C)[C@@H]2CC[C@H]1CC(OC(=O)C(CO)c1ccccc1)C2` (some centres not stated), the result was inactive.

Take `C=CC(=C)C`: the “fluorescence, % of fluorescein” value is 0.144%.

In the case of `Cc1cnc2c(C(=O)O)c(Cl)ccc2c1`, the “fluorescence, % of fluorescein” value was -0.0388%.

A short description of a further assay: qHTS assay to test for compound auto fluorescence at 460 nm (blue) in HEK293 cell free culture (AID 720681). The conditions noted are these: cell-free medium, autofluorescence 405/460 nm (blue); series mostly up to 91.3 µM; fluorescence, % of fluorescent control: at the top concentration. In a few lines: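 Compounds were added to cell-free DMEM with 10% FBS and fluorescence read directly. The blue channel used 405 nm excitation and 460 nm emission, with triamterene as the reference fluorophore.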
On to `O=c1c2ccccc2c(=O)c2c1cc(Cl)c1[nH]c3c([nH]c12)c(Cl)cc1c(=O)c2ccccc2c(=O)c13`, for which the “fluorescence, % of fluorescent control” value is 0.544%.

As to `CNC(=O)O/N=C(\C)C(C)S(C)(=O)=O` (configuration not stated), the “fluorescence, % of fluorescent control” value was -0.102% [at 920 µM].

Regarding `CCCCCCC[CH2][Sn]([Cl])([Cl])[CH2]CCCCCCC`, the “fluorescence, % of fluorescent control” value was 0.25%.

With `O=C(NC(=O)c1c(F)cccc1F)Nc1ccc(Oc2ccc(C(F)(F)F)cc2Cl)cc1F`, the “fluorescence, % of fluorescent control” value is 0.267%.

As to `CN(C)C(=S)SSC(=S)N(C)C`, the Potency result is “inactive”.

With `Nc1nc(N)nc(Cl)n1`, the “fluorescence, % of fluorescent control” value is -0.0615%.

As to `Oc1cc(Cl)c(Cl)c(Cl)c1Cl`, the “fluorescence, % of fluorescent control” value is 0.0005%.

On to `O=[N+]([O-])c1ccc(Cl)c(Cl)c1Cl`, for which the “fluorescence, % of fluorescent control” value was -0.251%.

For the molecule `C=CC(=O)[O][Sn]([CH2]CCC)([CH2]CCC)[CH2]CCC`, the “fluorescence, % of fluorescent control” value is 0.0122%.

With `CSSC`, the “fluorescence, % of fluorescent control” value was -0.229% [at 95.7 µM].

Take `CCC[CH2][Sn]([CH2]CCC)([CH2]CCC)[CH2]CCC`: the “fluorescence, % of fluorescent control” value is 0.13%.

Take `CCCCON=O`: the “fluorescence, % of fluorescent control” value was -0.0163% [at 95.7 µM].

On to `CNC(=O)Oc1cc(C)cc(C(C)C)c1`, for which the “fluorescence, % of fluorescent control” value is -0.126%.

As to `CCc1cccc(C)c1N(C(=O)CCl)[C@@H](C)COC`, the “fluorescence, % of fluorescent control” value was 0.13%.

Consider `NC(=O)C(Cl)Cl`, for which the “fluorescence, % of fluorescent control” value was -0.0768%.

The values are drawn from PubChem BioAssay (Tox21).
